Measured values: PubChem BioAssay AID1415 (NMMLSC, 2008)
In all, about 220,000 compounds went through this assay and about 710 (0.32%) were called active. Only a selection was taken, and actives are over-represented in it overall. Values without a mark were called inactive. Rule as the data show it: active = binding response below about 49% or above about 150%; inactive = in between.

target: Guanine nucleotide-binding protein G(o) subunit alpha (Homo sapiens) (UniProt P09471); assay: modulators of RGS4 binding to Galphao, primary screen, biochemical, multiplexed bead flow cytometry (AID 1415); conditions: at 10 µM, actives lie on both sides;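 also: fluorescent Galphao activated with aluminum fluoride binding bead-coupled RGS4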
Sequence (P09471 whole entry, looked up): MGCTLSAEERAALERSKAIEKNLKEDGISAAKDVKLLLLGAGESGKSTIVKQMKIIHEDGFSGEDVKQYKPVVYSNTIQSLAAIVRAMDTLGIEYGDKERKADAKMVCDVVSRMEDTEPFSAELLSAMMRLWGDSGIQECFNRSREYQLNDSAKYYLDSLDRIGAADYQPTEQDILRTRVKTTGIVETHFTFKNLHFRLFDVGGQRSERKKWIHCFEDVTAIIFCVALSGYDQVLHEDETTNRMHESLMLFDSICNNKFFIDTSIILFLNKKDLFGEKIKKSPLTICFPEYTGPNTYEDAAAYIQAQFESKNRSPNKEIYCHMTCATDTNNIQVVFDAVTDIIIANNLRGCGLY

SMILES | binding response (% of control)
CCN(C(=O)COC(=O)c1cc(S(=O)(=O)N2CCc3ccccc32)ccc1OC)C1CCS(=O)(=O)C1 (configuration not stated) | 104%
CCN(CC)S(=O)(=O)c1ccc(NC(=O)c2cccnc2Cl)c(NC(=O)c2cccnc2Cl)c1 | 101%
O=C(c1ccc(=O)oc1)N1CCC(C(O)(c2ccccc2)c2ccccc2)CC1 | 100%
CCCCCCCCCOC1OC(CO)C(O)C(O)C1NC(C)=O (configuration not stated) | 98.8%
O=S(=O)(c1ccccc1)N(CC(O)CN1CCCCC1)c1ccccc1 (configuration not stated) | 103%
CCOc1ccc(-c2ccc(SCC(=O)N3CCOCC3)nn2)cc1 | 104%
C#CCOCCOCCOCCNc1nc(N2CCN(C(=O)[C@H](CCC(=O)O)n3cc(C(N)CO)nn3)CC2)nc(N2CCN(C(=O)[C@H](CCCCN)n3cc(C(N)CC(C)C)nn3)CC2)n1 (some centres not stated) | 104%
Cc1ccc(NC(=O)NCC(c2cccnc2)N2CCOCC2)cc1 (configuration not stated) | 105%
CC(Nc1nc(N2CCN(CCO)CC2)nc2ccccc12)c1ccccc1 (configuration not stated) | 100%
CCOC(=O)C1=C(C)NC(=O)N(C(C)=O)C1c1ccc(Cl)cc1 (configuration not stated) | 115%
Cc1nc(NNC(=O)c2ccccc2)cc(-c2ccccc2)n1 | 101%
CCCC(=O)n1nc(-c2ccccc2)nc1N | 25.8% (active)
NC(=O)CSc1c[nH]c2ccccc12 | 30% (active)
N#Cc1nc(Cc2ccccc2)oc1NCCc1ccccc1 | 103%
O=C(NNC1=C(C(=O)C(F)(F)F)CCC1)c1ccncc1 | 86.6%
COc1ccc(OC)c(/C=N/NC(=O)CSc2nnc(C)n2-c2ccccc2)c1 | 96.1%
CCOC(=O)N1CCN(C(=O)COc2ccc(Cl)cc2C)CC1 | 102%
COC(=O)CNc1nc(Cl)nc(N2CCC(C)CC2)n1 | 101%
Cc1cnc(C(=O)OCC(=O)N2CCc3ccccc32)cn1 | 104%
COc1cc(/C=C/C(=O)N2c3ccccc3Sc3ccc(C(F)(F)F)cc32)cc(OC)c1OC | 103%
COc1cccc(C(=O)NNC(=O)c2ccccc2Br)c1 | 103%
Cc1ccc(OCC(=O)Nc2nnc(-c3ccco3)s2)cc1 | 102%
COCCCNC(=S)N(Cc1ccccc1)Cc1ccc(F)cc1 | 106%

SMILES | binding response (% of control)
C=CCn1c(Cn2nnc3ccccc32)nnc1SCC(=O)N/N=C/c1cc(Br)cc(OC)c1O | -38.5% (active)
Cc1ccc(S(=O)(=O)NCC(=O)OCC(=O)N2CCc3ccccc32)cc1 | 204% [activator] (active)
CCCn1c(SCC(=O)N2CCc3ccccc32)nnc1-c1ccncc1 | 99.9%
CCOc1ccccc1Oc1cn[nH]c1-c1ccc(OC)cc1O | 99%
O=C(Cc1c[nH]c2ccccc12)OCCOC(=O)Cc1c[nH]c2ccccc12 | 97.3%
COc1ccc(C2=NOC(COC(=O)c3ccc4ccccc4n3)C2)cc1 (configuration not stated) | 99.3%
CCCn1nnnc1NC(=O)COc1ccc(Cl)cc1C | 22.6% (active)
CC(C)C(NS(=O)(=O)c1cccs1)C(=O)Nc1nc(C(C)(C)C)cs1 (configuration not stated) | 99%
COC(=O)c1c(C)oc(C)c1S(=O)(=O)NCc1ccc(Cl)cc1 | 98.2%
O=C(CCc1ccccc1)NNC(=O)c1ccc(Br)cc1 | 109%
COc1ccc(C)cc1NC(=O)CSc1ccc(Cl)cc1 | 105%
COc1cc(NS(=O)(=O)c2ccc(NC(=O)c3ccc(S(=O)(=O)N4CCCCC4)cc3)cc2)ncn1 | 107%
Cc1cccc(S(=O)(=O)CC(=O)Nc2nc(-c3ccccc3)cs2)c1 | 183% [activator] (active)
COc1ccc(/C=C/C(=O)Nc2ccc(C34CC5CC(CC(O)(C5)C3)C4)cc2)cc1OC | 102%
O=C(Nc1ccn(Cc2ccccc2)n1)c1cccc(F)c1 | 97.8%
CN1CCN(S(=O)(=O)c2ccc(N3CCN(S(=O)(=O)c4cccs4)CC3)nc2)CC1 | 101%
COc1ccc(COCCN2CCN(S(=O)(=O)c3ccccc3)CCC2=O)cc1 | 84%
Nc1ccc(C(=O)OCC(=O)NC2CCS(=O)(=O)C2)cc1[N+](=O)[O-] (configuration not stated) | -18.4% (active)
CCOc1ccc(-c2c(C)n([O-])c3c([n+]2=O)CCCC3)cc1 | 102%
COc1ccccc1CCNC(=O)c1cnccn1 | 97.6%
O=C(CSc1nnc(-c2cccs2)n1Cc1ccccc1)N1CCc2ccccc2C1 | 99.4%
Cc1nc2cc(NC(=O)Nc3cccc(F)c3)ccc2n1C | 91.6%
CC(NC(=O)C(=O)Nc1nccs1)c1ccccc1 (configuration not stated) | 94.3%

SMILES | binding response (% of control)
O=C(CN1CCCCC1)N1c2ccccc2Sc2ccc(C(F)(F)F)cc21 | 21.1% (active)
COC(=O)c1ccc(CN2CCN(CCCc3ccccc3)C(CCO)C2)cc1 (configuration not stated) | 91.5%
CCc1n[nH]c(=S)n1/N=C/c1c[nH]c2ccc(Br)cc12 | 103%
COc1ccc(CC(=O)n2nc(-c3cccnc3)nc2N)cc1 | 96.8%
COc1cc(OC)nc(NC(=O)CCl)n1 | 101%
CCCNC(=S)NC1CC2CCCC(C1)N2CC(C)C (configuration not stated) | 99.3%
Fc1ccccc1/C=N/n1c(-c2cccnc2)n[nH]c1=S | 102%
CCOC(=O)c1ccc(NC(=O)c2nc[nH]c2C(=O)N[C@@H](CCCCNC(=O)OC(C)(C)C)C(=O)OC(C)(C)C)cc1 | 96.7%
CCOC(=O)C1C(c2ccc(Cl)cc2)NC(=S)NC1(O)C(F)(F)F (configuration not stated) | 102%
Cc1ccc(N2C(=O)C(Cc3ccccc3)NC2=S)cc1 (configuration not stated) | 104%
O=C(COc1ccc(/C=N/NC(=O)c2ccc(O)cc2)cc1)Nc1ccc([N+](=O)[O-])cc1 | 103%
Cc1c(C(=O)Nc2ccccc2Cl)oc2ccc(S(=O)(=O)N3CCC4(CC3)OCCO4)cc12 | 106%
Cc1ccc(Cn2ccc(NC(=O)C3C4CCC(C4)C3C(=O)O)n2)cc1 (configuration not stated) | 103%
O=C(COc1ccc(Cl)cc1)N1CCN(c2cccc(C(F)(F)F)c2)CC1 | 101%
CCN(CC)CCN1C(=O)C(=O)/C(=C(/O)c2ccc(OC)c(OC)c2)C1c1ccccn1 (configuration not stated) | 99.2%
O=C(NCc1ccc(F)cc1)C1CCC(CNc2c(N3CCOCC3)c(=O)c2=O)CC1 (configuration not stated) | 11.6% (active)
Cc1[nH]c2ccccc2c1/C=N\NC(=O)Cn1nnc(-c2ccccc2)n1 | 102%
COCCCN1C(=O)C(=O)/C(=C(/O)c2ccc3c(c2)CC(C)O3)C1c1cccnc1 (configuration not stated) | 95%
CCN(CC)CCn1cnc2c1c(=O)n(CCOC(=O)c1cc(OC)c(OC)c(OC)c1)c(=O)n2C | 155% [activator] (active)
CC(CC(=O)C1C(C)C=CCC1(C)C)NNC(N)=O (configuration not stated) | 101%
C=CCn1c(=NC(=O)c2cccs2)sc2cc(NC(C)=O)ccc21 | 154% [activator] (active)
CCCCOC(=O)Cn1c(=O)n(CC(=O)OCCCC)c2cc(C)ccc21 | 103%
COc1cccc(C(=O)NCCSc2ccc(Br)cc2)c1 | 19.5% (active)

SMILES | binding response (% of control)
CCOc1cc(NC(=O)c2ccccn2)c(OCC)cc1NC(=O)c1ccc(OC)cc1 | 102%
Cc1ccc(Cn2c(SCC(=O)N/N=C/c3ccccc3OCC(=O)O)nc3ccccc32)cc1 | 98.8%
NS(=O)(=O)c1ccc(Nc2nc(-c3ccccc3)cs2)cc1 | 106%
FC(F)Oc1ccccc1C1CC(c2ccc(Br)s2)Nc2ncnn21 (configuration not stated) | 187% [activator] (active)
C#CCOCCOCCOCCNc1nc(N2CCN(C(=O)[C@H](C(C)C)n3cc(CCO)nn3)CC2)nc(N2CCN(C(=O)[C@H]([C@@H](C)CC)n3cc(CCCN=C(N)N)nn3)CC2)n1 | 101%
CCCCC1=CC2=CC(=O)C(C)(OC(=O)CC)C(=O)C2=CN1CCCOC(C)C (configuration not stated) | 96%
Cn1cc(C(=O)NCc2ccccc2F)cn1 | 101%
Cc1cccc(NC(=O)CSc2nnc(CCNC(=O)OC(C)(C)C)o2)c1C | 93.8%
O=C(OCC1O[C@@H](OC(=O)c2cc(O)c(O)c(O)c2)[C@@H](OC(=O)c2cc(O)c(O)c(O)c2)[C@@H](OC(=O)c2cc(O)c(O)c(O)c2)[C@@H]1OC(=O)c1cc(O)c(O)c(O)c1)c1cc(O)c(O)c(O)c1 (some centres not stated) | 1.38% (active)
CCOC(=O)NNc1cc(C(F)(F)F)ccn1 | 169% [activator] (active)
CCCSc1nc(NCc2ccco2)c2c3c(sc2n1)COC(C)(CC)C3 (configuration not stated) | 104%
COC(=O)CCCC1=CC2=C(c3ccccc3)C(=O)C(C)(OC(=O)C3CCCC3)C(=O)C2=CN1c1ccc(OC)cc1 (configuration not stated) | 97%
Cc1ccc(NC(=O)c2oc(=O)c3ccccc3c2-c2ccccc2)c(C)c1 | 105%
COc1ccc(Cl)cc1C(=O)NNC(=O)c1nc2nc(C)cc(C)n2n1 | 103%
Cc1cs/c(=N\N=C\c2ccc(O)cc2)n1Cc1ccco1 | 99.6%
Cc1[nH]c2ccccc2c1/C=N/NC(=O)CNC(=O)c1ccc2c(c1)OCO2 | 111%
CC(=O)c1ccc(NC(=S)N(Cc2ccccc2)C(C)C2CC2)cc1 (configuration not stated) | 106%
Cn1c(SCC(=O)N2CCCc3ccccc32)nc2ccccc2c1=O | 89.2%
CCOC(=O)c1c(Cc2ccc(Cl)cc2)c[nH]c1C | 102%
COc1ccc(NC(=O)Cn2c(=O)n(Cc3ccco3)c(=O)c3ccccc32)cc1 | 101%
CCNC(=O)CC1C(=O)N(c2ccc(F)cc2)C(=O)N1CCc1sccc1C (configuration not stated) | 99.7%
Cc1cccc(CSc2nc3c(c(=O)n2C)SCC3)c1 | 98.4%
CCOC(=O)C1Sc2[nH]c(=O)sc2C(c2ccc(Cl)cc2)C1C(=O)OCC (configuration not stated) | -41.2% (active)
